Hits are enriched below; roughly 5.9% of the tested compounds scored in any of these assays.
ATXN viability – cell viability loss in ATXN counter-screen. S2 cells (HEK-293 line with an ATXN2-luciferase reporter) viability, CellTiter-Fluor protease fluorescence, 24 h. Potency, µM (top dose mostly 56.7 µM), actives largely listed as cytotoxic. hit rate 0.49% among 400,000. AID 651635; further: nearly all actives have a fitted effect of over 40% in size
ATXN2 expr inh – ATXN2 expression inhibition; HEK-293 ATXN2-luciferase reporter, luminescence, 24 h; Potency, µM (highest dose often 57 µM), for the others: at the top dose activity change, negative = inhibition, most hits filed as inhibitors; hit rate 0.72% among 360,000; AID 1745845; further: on the % scale 0 is the no-effect control and ±100 the full control effect; nearly all actives have a fitted effect of over 55% in size
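ATXN2-luciferase reporter cells (luciferase flanked by upstream and downstream ATXN2 gene portions) were treated 24 h at 37 °C with compounds at up to 57 uM. SteadyGlo luminescence gave expression; GF-AFC fluorescence gave viability.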
KB-3-1 tox – kills parental KB-3-1 adenocarcinoma cells; KB-3-1 viability, CellTiter-Glo ATP luminescence, 72 h; Potency, µM (top dose mostly 46.1 µM), actives largely listed as cytotoxic; hit rate 1.4% among 400,000; AID 1347075; further: on the % scale 0 is the no-effect control and ±100 the full control effect; nearly all actives have a fitted effect of over 60% in size
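Luminescent ATP read-out (CellTiter-Glo) measures survival of drug-naive KB-3-1 cells after 72 h compound exposure at 37 °C. Titration series was screened from lowest to highest concentration, with DMSO vehicle plates as background controls.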
HepG2 tox-1 – HepG2 cytotoxicity, counter-screen for TGF-b inhibitors; HepG2 CAGA-GFP viability, ATP luminescence, 18 h; Potency, µM (highest dose often 46.1 µM), without a hit: at the highest dose activity change, negative = cytotoxicity, usual class: cytotoxic; hit rate 0.76% among 410,000; AID 588856
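CellTiter-Glo luminescence gave cytotoxicity after 18 hours at 37 degrees C. The cells were HepG2 CAGA-GFP in 1% FBS DMEM, stimulated with 500 pg/mL TGF-beta after compound addition. %Activity was normalised to no-cell wells (complete cell-killing) and DMSO (no toxicity), and curves were fitted and classified.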
KB-V1 MDR tox – KB-V1 MDR subline cytotoxicity; Potency, µM (titrated, usually from 46.1 µM), most hits filed as cytotoxic; KB-V1 MDR cells viability, CellTiter-Glo, 72 h; hit rate 3.4% among 400,000; further: on the % scale 0 is the no-effect control and ±100 the full control effect; nearly all actives have a fitted effect of over 60% in size
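qHTS viability screen in drug-selected KB-V1 MDR cells: 72 h compound treatment at 37 degrees C, ATP luminescence end point.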
TGFb SMAD3 inh – blocks TGF-b signaling | hit rate 1.2% among 410,000 | Potency, µM (highest dose often 46.1 µM), for the others: top-dose activity, negative = inhibition, most hits filed as inhibitors | AID 588855 | HepG2 CAGA-GFP TGF-b/SMAD3 reporter, GFP fluorescence, 18 h; TGF-beta stimulated, 500 pg/mL final; further: on the % scale 0 is the no-effect control and ±100 the full control effect; nearly all actives have a fitted effect of over 65% in size
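Per well, imaged GFP fluorescence of HEPG2 CAGA-GFP cells gives the signal; cells get compound, then TGF-beta (500 pg/mL final), 18 h at 37 degrees C; %Activity versus -TGF-beta and +DMSO controls.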
TGFb confirm – confirmation of TGF-b signaling inhibitors in HepG2 reporter cells. shares compounds with TGFb SMAD3 inh. HepG2 CAGA-GFP TGF-b reporter, GFP fluorescence, 18 h; cells stimulated with TGF-beta, 500 pg/mL. Potency, µM (top dose mostly 46.1 µM), for inactives: at the highest dose activity, negative = inhibition, hits mostly inhibitors. hit rate 63% among 1,600. AID 720534; further: on the % scale 0 is the no-effect control and ±100 the full control effect; nearly all actives have a fitted effect of over 65% in size
HepG2 tox-2 – HepG2 cytotoxicity, TGF-b inhibitor counterscreen. hit rate 27% among 1,600. AID 720535. HepG2 CAGA-GFP viability, ATP luminescence, 18 h; cells stimulated with TGF-beta, 500 pg/mL. shares compounds with TGFb SMAD3 inh. Potency, µM (doses to about 46.1 µM), for the others: top-dose activity, negative = cytotoxicity, hits mostly inhibitors; further: on the % scale 0 is the no-effect control and ±100 the full control effect; nearly all actives have a fitted effect of over 70% in size
TGFb CCL64 inh – TGF-b inhibition, CCL64 orthogonal assay. Potency, µM (series often up to 46.1 µM), for inactives: at the top dose activity, negative = inhibition, hits mostly inhibitors. shares compounds with TGFb SMAD3 inh. hit rate 41% among 1,600. CCL64 CAGA-GFP reporter, TGF-b stimulated, GFP fluorescence, 18 h. AID 720536; further: nearly all actives have a fitted effect of over 65% in size
TGFb COP inh – validation of TGF-b inhibitors in HepG2 COP promoter reporter. hit rate 3% among 1,600. Potency, µM (doses to about 46.1 µM), without a hit: top-dose activity, negative = inhibition, usual class: inhibitors. AID 720537. shares compounds with TGFb SMAD3 inh. HepG2 COP-GFP TGF-b reporter, GFP fluorescence, 18 h; cells stimulated by added recombinant TGF-beta; further: nearly all actives have a fitted effect of over 70% in size
* = called active by the depositor; i = inactive; ? = inconclusive; / = not tested or not shown; ! = not confirmed by another sample; [ ] = another dose, or the depositor's remark. The call rests on the fitted dose curve; in most records, active means well fitted curve in the direction sought with a large enough effect; inconclusive means small, poorly fitted or top-dose-only effect, or another doubt; inactive means no such curve, though single readings can be large; an effect the other way counts as inactive or inconclusive. Potency means the concentration at half of the fitted maximal effect.

SMILES	ATXN viability	ATXN2 expr inh	KB-3-1 tox	HepG2 tox-1	KB-V1 MDR tox	TGFb SMAD3 inh	TGFb confirm	HepG2 tox-2	TGFb CCL64 inh	TGFb COP inh
COCCCNc1ncnc2c1c(-c1ccccc1)cn2-c1ccc(C)c(Cl)c1	/	/	/	0.3%	/	3.8%	/	/	/	/
FC(F)(F)c1cccc(-c2nc3nc(Cl)c(Cl)nc3[nH]2)c1	i	/	2.59µM*!	-33.0%	?	2.24µM*	6.51µM*	6.51µM*	5.17µM*	63.9%
Cc1cc(C)c(S(=O)(=O)/N=C2\C=C(NS(=O)(=O)c3ccccc3)C(=O)c3ccccc32)c(C)c1	?	-5.2%	i	-0.2%	i	-1.0%	/	/	/	/
CSc1ncc(C(=O)N2CCN(c3cccc(Cl)c3)CC2)c(C)n1	i	-30.5%	i	-35.4%	i	?	/	/	/	/
COc1ccc(-c2cccc(-c3cc(=O)oc4cc(OC)cc(OC)c34)c2)cc1	i	5.8%	0.651µM*	3.2%	1.16µM*	1.41µM*	1.64µM*	-0.5%	1.46µM*	-24.9%
Cn1cc(-c2cnc3c(NC=O)cc(-c4cccc(C(F)(F)F)c4)cn23)cn1	i	0.0%	?	-22.1%	20.6µM*	11.2µM*	23.1µM*	-18.8%	?	39.7%
Cc1ccc(-c2csc(C(O)c3ccccc3)n2)cc1C (stereo not drawn)	i	36.7%	i	-21.6%	i	-5.4%	/	/	/	/
COc1ccc(/C=c2\[nH]c(=O)/c(=C/c3ccc(OC)cc3)[nH]c2=O)cc1	/	/	i	-31.4%	i	?	/	/	/	/
Cc1ccc(COc2ccccc2-c2cc(C(=O)N/N=C/c3cccnc3)[nH]n2)cc1	?	?	?	-20.6%	?	11.2µM*	?	?	23.1µM*	19.2%
NNC(=O)c1[nH]c2ccc([N+](=O)[O-])cc2c1-c1ccccc1	i	/	?	-23.5%	i	3.55µM*	?	-19.4%	?	-14.2%
CCCCCn1c(=O)[nH]c2cc(C(=O)N3CCN(c4cccc(OC)c4)CC3)ccc2c1=O	?	-12.4%	i	-2.6%	i	?	/	/	/	/
O=C1CN(C(=O)C2CCCCC2)C(c2ccccc2)c2cc(F)ccc2N1 (stereo not drawn)	i	5.8%	i	-18.7%	i	-20.6%	/	/	/	/
CC(Nc1nc(-c2ccc(Cl)cc2)cs1)c1nc2cc(Cl)c(N3CCCCC3)cc2n1CCOCCO (stereo not drawn)	?	?	i	-30.0%	?	20µM*	?	?	18.4µM*	70.7%
O=C(Nc1ccc([N+](=O)[O-])cc1)Nc1ccon1	i	-12.1%	0.581µM*	-27.5%	6.51µM*	10µM*	?	-21.1%	?	-16.7%
COc1ccc(NC(=O)CCN2C(=O)C3CC=CCC3C2=O)cc1S(=O)(=O)N1CCCCC1 (stereo not drawn)	i	1.2%	i	-19.8%	?	-4.3%	/	/	/	/
COc1ccc(/C=C2/CCCC(CN(C)C)C2=O)cc1 (stereo not drawn)	/	?	?	-32.8%	?	6.31µM*	2.59µM*	7.31µM*	4.11µM*	?
Cc1ccc(-c2cn3c(n2)sc2cc(C(=O)NCCC4=CCCCC4)ccc23)c(C)c1	i	26.7%	i	-14.4%	i	-0.2%	/	/	/	/
COc1cc(=O)n2c(c1C(=O)N(C)Cc1ccsc1)CCN(Cc1c(C)nn(C)c1Cl)CC2	i	/	/	/	/	/	/	/	/	/
CC(=O)OC1CCC2(C)C(CCC3C4CC=C(C(C)=O)C4(C)OC(=O)CC32)C1 (stereo not drawn)	2.51µM*	/	23.1µM*	12.6µM*	?	3.98µM*	18.4µM*	11.6µM*	2.91µM*	?
CC(C)CCNC(=O)C(c1ccco1)N(Cc1cccs1)C(=O)Cn1nnc2ccccc21 (stereo not drawn)	i	3.0%	i	17.6%	5.17µM*	7.08µM*	?	8.9%	?	1.3%
O=C(CSCc1ccc(Cl)cc1)Nc1cc([N+](=O)[O-])ccc1O	?	?	i	-7.7%	i	?	/	/	/	/
CN(c1cccc(NC(=O)CN(c2cccc(Cl)c2)S(=O)(=O)c2ccccc2)c1)S(C)(=O)=O	i	3.9%	?	-40.2%	i	?	-6.3%	-27.6%	?	3.6%
Cc1cc(C)nc(/N=C(\N)Nc2ccc(SC(F)F)cc2)n1	i	/	?	-38.3%	i	8.91µM*	-25.2%	?	?	27.5%
Cc1ccc2nc(SCc3ccc([N+](=O)[O-])cc3)nc(C)c2c1	i	-12.7%	?	0.8%	i	4.9%	/	/	/	/
CC1Sc2ccc(S(=O)(=O)CCC(=O)N3CCN(c4cccc(Cl)c4)CC3)cc2NC1=O (stereo not drawn)	i	?	?	-14.2%	i	15.8µM*	18.4µM*	?	?	25.7%
CC(CNC(=O)Cn1cnc2c(NCc3ccccc3)ncnc21)c1ccccc1 (stereo not drawn)	i	0.9%	i	11.2%	i	-6.9%	/	/	/	/
CCOc1ccccc1CNC(=O)CN(c1ccc(C)cc1)S(=O)(=O)N(C)C	i	-2.1%	?	-25.2%	i	-3.4%	/	/	/	/
CCn1c(-c2ccccc2O)n[nH]c1=S	i	-6.1%	i	1.9%	i	1.5%	/	/	/	/
CCN(CC)S(=O)(=O)c1cccc(NC(=O)Nc2cccc(C(F)(F)F)c2)c1	?	22.4µM*	7.31µM*	11.2µM*	8.2µM*	7.94µM*	10.3µM*	?	8.2µM*	87.1%
Cc1ccc(CCNC(=O)c2ccc(CSc3nc4ccncc4n3Cc3ccc(F)cc3)cc2)cc1	?	-29.3%	i	-2.6%	i	?	/	/	/	/

Source: PubChem BioAssay
